Laboratory results as given in PubChem BioAssay (EPA / NIEHS).
Records with an inconclusive call do not appear. Active and inactive are the calls of the source. Rule for the calls, unless noted: active = hit-call score of the fitted dose curve at least 0.9, where 1 is the maximum; inconclusive = response in the unintended direction; inactive = score below 0.9.

Tests used:
[1] = read-out: Cytochrome P450 2C19 (Homo sapiens) (UniProt P33261); experiment: CLD_CYP2C19_48hr: CellzDirect (CLD) Gene Expression Assay for xenobiotic metabolism (CYP2C19) at 48 hours (AID 2283700);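 note: fitted upward so actives raise CYP2C19 mRNA above the 0.2% DMSO vehicle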
How it was run: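 CYP2C19 mRNA induction read by chemiluminescent quantitative nuclease protection assay after 48 h, with fresh compound added daily for two days to cultured human liver hepatocytes. Activity fitted upward against 0.2% DMSO vehicle.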

[2] = read-out: alkyl and aryl transferase (GSTA2), GSTA2 (gene 2939); experiment: CLD_GSTA2_48hr: CellzDirect (CLD) Gene Expression Assay for alkyl and aryl transferase (GSTA2) at 48 hours (AID 2283708);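 note: active means mRNA induction above DMSO vehicle baseline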
How it was run: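 GSTA2 mRNA quantified by qNPA chemiluminescence in human primary hepatocyte lysates after 48 h of daily fresh chemical dosing. Increases fitted against 0.2% DMSO vehicle baseline; cytotoxicity from morphology annotated yes/no.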

[3] = read-out: glucuronosyltransferase (UGT1A1), UGT1A1 (gene 54658); experiment: CLD_UGT1A1_48hr: CellzDirect (CLD) Gene Expression Assay for glucuronosyltransferase (UGT1A1) at 48 hours (AID 2283709);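 note: actives increase expression relative to DMSO so potency refers to induction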
How it was run: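 Quantitative nuclease protection assay (chemiluminescent) for UGT1A1 mRNA at 48 h in human hepatocyte cultures from two donors, redosed daily with fresh solutions. Induction fitted relative to 0.2% DMSO; phase-contrast morphology annotated cytotoxicity.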

[4] = read-out: xenobiotic metabolism (CYP1A2), CYP1A2 (gene 1544); experiment: CLD_CYP1A2_48hr: CellzDirect (CLD) Gene Expression Assay for xenobiotic metabolism (CYP1A2) at 48 hours (AID 2283703)
How it was run: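 Cytotoxicity was flagged yes/no from morphology, while CYP1A2 transcript induction was detected by qNPA chemiluminescence after a 48-hour exposure. Human primary hepatocyte cultures from separate donors received fresh dosing solutions daily over two days, with 0.2% DMSO as vehicle and baseline.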

[5] = read-out: Glyceraldehyde-3-phosphate dehydrogenase (Homo sapiens) (UniProt P04406); experiment: CLD_GAPDH_48hr: CellzDirect (CLD) Gene Expression Assay for Baseline Control (Glyceraldehyde 3-phosphate dehydrogenase) at 48 hours (AID 2283706);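 note: active means higher GAPDH mRNA than DMSO vehicle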
How it was run: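 GAPDH baseline-control readout: qNPA chemiluminescent mRNA quantitation in human liver primary cells 48 h after daily dosing on two consecutive days, vehicle 0.2% DMSO; gain of signal fitted against DMSO, cytotoxicity flagged by phase-contrast morphology.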

[6] = STM_H9_OrnithineISnorm_perc: Stemina devTOX quickPredict H9 human embryonic stem cell (hESC)-based Assay for Ornithine (ORN) Metabolite Biomarker, Normalized (AID 2283712; active = hit-call score of the fitted dose curve at least 0.9, where 1 is the maximum; inactive = score below 0.9;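 note: ornithine released into spent medium during last day measured by mass spectrometry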)
How it was run: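 Ornithine secreted by H9 hESCs after 72h compound treatment (daily media/compound renewal) was quantified in final-day media by UPLC-HRMS. Values are isotope-standard-normalized, expressed relative to 0.1% DMSO, fitted in positive direction.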

[7] = read-out: Broad substrate specificity ATP-binding cassette transporter ABCG2 (Homo sapiens) (UniProt Q9UNQ0); experiment: CLD_ABCG2_48hr: CellzDirect (CLD) Gene Expression Assay for ABC Transporter (ABCG2) at 48 hours (AID 2283704);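 for AC50: potency for induction of ABCG2 mRNA above the DMSO baseline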
How it was run: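 ABCG2 transcript measured at 48 h by quantitative nuclease protection (chemiluminescent) and fitted for increase relative to 0.2% DMSO. Hepatocyte cultures from separate donors got fresh compound daily over two days; morphology annotated cytotoxicity.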

[8] = read-out: organic anion transporter (SLCO1B1), SLCO1B1 (gene 10599); experiment: CLD_SLCO1B1_48hr: CellzDirect (CLD) Gene Expression Assay for organic anion transporter (SLCO1B1) at 48 hours (AID 2283707)
How it was run: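 SLCO1B1 transcript quantified by qNPA with chemiluminescent readout after 48 h of once-daily chemical exposure. Cultured human primary hepatocytes came from two donors, with 0.2% DMSO vehicle; positive-direction fitting against DMSO, cytotoxicity flagged by morphology.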

[9] = read-out: HMG-CoA synthase (HMGCS2), HMGCS2 (gene 3158); experiment: CLD_HMGCS2_48hr: CellzDirect (CLD) Gene Expression Assay for HMG-CoA synthase (HMGCS2) at 48 hours (AID 2283711)
How it was run: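 mRNA induction read by qNPA chemiluminescence, 48 h after dosing. Cultured primary human liver cells (two donor preparations) received fresh compound daily over two days against 0.2% DMSO vehicle; morphology-based cytotoxicity noted alongside.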

Chain of Glyceraldehyde-3-phosphate dehydrogenase (Homo sapiens) (P04406 whole entry, looked up): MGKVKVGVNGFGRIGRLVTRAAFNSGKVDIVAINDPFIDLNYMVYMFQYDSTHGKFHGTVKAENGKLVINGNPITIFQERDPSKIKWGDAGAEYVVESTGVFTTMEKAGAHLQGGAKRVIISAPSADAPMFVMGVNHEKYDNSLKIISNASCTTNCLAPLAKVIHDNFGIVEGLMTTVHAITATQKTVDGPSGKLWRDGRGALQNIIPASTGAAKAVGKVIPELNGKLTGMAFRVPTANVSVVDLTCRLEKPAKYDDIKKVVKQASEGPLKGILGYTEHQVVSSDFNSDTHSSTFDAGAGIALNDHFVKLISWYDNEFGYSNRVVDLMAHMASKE
Chain of Broad substrate specificity ATP-binding cassette transporter ABCG2 (Homo sapiens) (Q9UNQ0 whole entry, looked up): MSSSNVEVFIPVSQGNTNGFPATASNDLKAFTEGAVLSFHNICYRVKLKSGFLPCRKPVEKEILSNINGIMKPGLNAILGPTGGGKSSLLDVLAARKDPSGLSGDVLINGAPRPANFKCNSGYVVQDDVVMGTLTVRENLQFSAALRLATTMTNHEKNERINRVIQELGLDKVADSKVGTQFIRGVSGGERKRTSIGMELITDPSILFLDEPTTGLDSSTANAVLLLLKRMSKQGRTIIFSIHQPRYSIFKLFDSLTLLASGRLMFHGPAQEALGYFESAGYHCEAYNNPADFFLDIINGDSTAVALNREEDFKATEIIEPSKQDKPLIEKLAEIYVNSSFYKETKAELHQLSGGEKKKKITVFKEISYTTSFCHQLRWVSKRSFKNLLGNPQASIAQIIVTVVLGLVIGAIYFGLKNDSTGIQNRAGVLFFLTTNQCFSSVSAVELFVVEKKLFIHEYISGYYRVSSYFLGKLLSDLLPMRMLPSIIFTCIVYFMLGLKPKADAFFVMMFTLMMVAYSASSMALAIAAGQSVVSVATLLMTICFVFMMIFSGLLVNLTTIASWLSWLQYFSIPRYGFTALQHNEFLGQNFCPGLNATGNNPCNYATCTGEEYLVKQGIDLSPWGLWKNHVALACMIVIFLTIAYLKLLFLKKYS
Chain of Cytochrome P450 2C19 (Homo sapiens) (P33261 whole entry, looked up): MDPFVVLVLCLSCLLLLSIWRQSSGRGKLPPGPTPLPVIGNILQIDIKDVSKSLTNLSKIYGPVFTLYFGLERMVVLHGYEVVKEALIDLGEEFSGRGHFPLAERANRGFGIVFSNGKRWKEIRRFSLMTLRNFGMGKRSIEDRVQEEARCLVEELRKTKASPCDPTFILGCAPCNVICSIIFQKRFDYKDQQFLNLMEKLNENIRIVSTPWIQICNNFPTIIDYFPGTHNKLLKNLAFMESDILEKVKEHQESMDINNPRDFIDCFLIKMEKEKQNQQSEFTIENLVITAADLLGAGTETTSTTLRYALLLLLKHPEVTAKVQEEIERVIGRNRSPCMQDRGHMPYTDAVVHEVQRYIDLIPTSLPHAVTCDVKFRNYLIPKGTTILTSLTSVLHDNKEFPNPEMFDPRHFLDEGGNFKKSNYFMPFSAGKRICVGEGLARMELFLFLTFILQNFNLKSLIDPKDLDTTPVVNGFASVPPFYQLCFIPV

With `OCCOc1ccccc1` the outcome [1] was “inactive”, the outcome [2] was “inactive” and the outcome [3] was “inactive”.
With `CNC(=O)Oc1cccc(N=CN(C)C)c1` the outcome [4] was “inactive”, the outcome [5] was “inactive” and the outcome [2] was “inactive”. For the same molecule, the outcome [3] was “inactive”.
With `CCC(C)(NC(=O)c1cc(Cl)c(C)c(Cl)c1)C(=O)CCl` (centres undefined) the AC50 [4] was 20 µM (active), the outcome [2] was “inactive” and the outcome [3] was “inactive”. The AC50 [6] was 19.6 µM (active).
In the case of `CCC(C)(C)C(=O)OC1=C(c2ccc(Cl)cc2Cl)C(=O)OC12CCCCC2`, the outcome [7] is reported as “inactive”, the outcome [5] is reported as “inactive” and the outcome [2] is reported as “inactive”. The outcome [3] was “inactive”.
With `CCOc1nc(NC)nc(NC(=O)NS(=O)(=O)c2ccccc2C(=O)OC)n1` the outcome [7] was “inactive”, the outcome [5] was “inactive” and the outcome [8] was “inactive”. For the same molecule, the outcome [2] was “inactive” and the outcome [3] was “inactive”.
In the case of `O=S(=O)(O)C(F)(F)C(F)(F)C(F)(F)C(F)(F)C(F)(F)C(F)(F)C(F)(F)C(F)(F)F`, the outcome [5] is reported as “inactive”, the outcome [8] is reported as “inactive” and the outcome [3] is reported as “inactive”. For the same molecule, the outcome [9] was “inactive” and the outcome [6] was “inactive”.
For `COc1nn(CSP(=S)(OC)OC)c(=O)s1`, the outcome [3] was “inactive”.
In the case of `CCOC1Oc2ccc(OS(C)(=O)=O)cc2C1(C)C` (centres undefined), the outcome [7] is reported as “inactive”, the outcome [2] is reported as “inactive” and the outcome [3] is reported as “inactive”. The AC50 [6] was 86.3 µM (active).
For `CCCN(CCOc1c(Cl)cc(Cl)cc1Cl)C(=O)n1ccnc1`, the AC50 [7] was 35.4 µM (active), the outcome [5] was “inactive” and the outcome [2] was “inactive”.
For `CC(C)(C)C(O)/C(=C\c1ccc(Cl)cc1Cl)n1cncn1` (centres undefined), the AC50 [7] was 31.5 µM (active), the outcome [2] was “inactive” and the outcome [3] was “inactive”. The AC50 [6] was 69.4 µM (active).
With `CCc1ccc(C(=O)NN(C(=O)c2cc(C)cc(C)c2)C(C)(C)C)cc1` the outcome [8] was “inactive” and the AC50 [3] was 3.53 µM (active).
For `CC1(c2ccc(Oc3ccccc3)cc2)OC(=O)N(Nc2ccccc2)C1=O` (centres undefined), the outcome [7] was “inactive”, the outcome [5] was “inactive” and the outcome [2] was “inactive”. For the same molecule, the outcome [9] was “inactive” and the AC50 [6] was 4.54 µM (active).
